Values joined by “and” are separate entries in the source; they are usually repeats but may differ in a detail not shown here. Equal entries are not always repeated. The campaign covered roughly 420,000 compounds. About 50,000 (12%) were called active. A call without a number means that no potency is given here. Inconclusive results (about 26%) are left out. Calls follow the shape of the dose curve; as a rule, active = well fitted inhibition curve with a large enough effect; inconclusive = small, poorly fitted or top-dose-only effect; inactive = flat fitted curve, though single readings scatter. Many of the other results were omitted from the sample, so actives are more common in it than they were.
Potency is read from the fitted curve at half-maximal effect.

A short description of this assay: qHTS for Inhibitors of human tyrosyl-DNA phosphodiesterase 1 (TDP1): qHTS in cells in presence of CPT. Also: nearly all actives have a fitted effect of over 55% in size. The note with it: chicken DT40 Tdp1-/-;hTDP1 cells + 20 nM CPT, ATP luminescence, 48 h; series mostly up to 46.2 µM. The method, boiled down:
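Chicken DT40 Tdp1-/- cells stably complemented with human TDP1 were seeded at 400 cells/well in medium containing 20 nM camptothecin, exposed to pin-transferred compounds, and grown at 37 °C for at least 48 hr. Viability was read as ATP luminescence.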
Turning to `O=C(Nc1ccc(F)cc1)C1CCCN(S(=O)(=O)c2ccc(-n3cnnn3)cc2)C1` (stereo not given), the Potency entry is “inactive”.
Under `CC1(C)CC(N(Cc2ccccc2)C(=O)Cc2ccccc2)CCO1` (stereo not given) stands “inactive”.
Regarding `COC(=O)c1sc2ncccc2c1-n1c(C)ccc1C`, the Potency entry is “inactive”.
Turning to `Cc1cccc(C)c1NC(=O)N1CC=C(n2c(=O)[nH]c3ccccc32)CC1`, the Potency is 14.6 µM (active).
For the compound `CCOc1ccc(C(=O)Nc2cccc(SC)c2)cc1`, the Potency was 6.51 µM (active).
The same measure for `CC(CNC(=O)c1nnc(Cc2cccc(F)c2)o1)c1ccccc1` (stereo not given): “inactive”; for `COc1ccc(C/C(C)=N/NC(=O)c2cc(C)oc2C)cc1`: “inactive”.
Under `COCCn1c(SCc2nc3cc(OC)c(OC)cc3c(=O)[nH]2)nnc1-c1ccncc1` stands “inactive”; under `Cc1ccc(Cn2c(=O)n(-c3ccc(C)cc3)c(=O)c3c2c2cc(C)ccc2n3C)cc1`, “inactive”.
Under `Cc1sc2nc(SCC(N)=O)n(C)c(=O)c2c1C` stands “inactive”; under `COCCCNC(=O)CN1C(=O)CSc2ccc(S(=O)(=O)N3CCOCC3)cc21`, “inactive”; under `CCOc1ccc(CN2CCCN(C)CC2)cc1`, “inactive”.
Turning to `COc1ncc2nc(-c3ccc(Cl)cc3)c(=O)n(C)c2n1`, the Potency result was “inactive”.
For the compound `N=C(N)SCc1cccc2ccccc12`, the Potency was 18.4 µM (active).
The same measure for `COc1cccc2c(N/N=C/c3ccco3)cc(C)nc12`: “inactive”.
The same measure for `COC(OC)c1ccnc(SCc2ccccc2Cl)n1`: “inactive”.
Consider `CC(=O)c1ccc(OCC(=O)N(C)C2CCS(=O)(=O)C2)cc1` (stereo not given), for which the Potency result was “inactive”.
Under `CC(C)CC(O)C1CCN(C(=O)CCc2nnc(-c3ccc4c(c3)OCO4)o2)CC1` (stereo not given) stands “inactive”; under `COc1cc(NC(=S)NNC(=O)CC(C)C)c(OC)cc1Cl`, “inactive”.
Under `CCCOC(=O)c1c(NC(=O)c2cc3nc(-c4ccc(OC)cc4)cc(C(F)(F)F)n3n2)sc2c1CCCC2` stands “inactive”.
Under `COc1ccc(/C=C2\CCc3ccccc3C2=O)c(OC)c1OC` stands 23.1 µM (active); under `C[C@@H]1CN([C@@H](C)CO)S(=O)(=O)c2ccc(-c3ccc(C(=O)N(C)C)cc3)cc2O[C@@H]1CN(C)Cc1ccccc1C(=O)O`, “inactive”.
As to `NC(=O)c1oc2ccccc2c1NC(=O)Cc1ccccc1`, the Potency result is “inactive”.
`O=C(NCc1ccco1)c1nc2ncccn2n1`: the Potency result was “inactive”.
Turning to `COc1ccc(C2C3=C(OC(C)=O)c4ccccc4C3=Nc3c2c(=O)n(C)c(=O)n3C)cc1` (stereo not given), the Potency entry was “inactive”.
The same measure for `Nc1ncnc2c1ncn2[C@@H]1O[C@H](C(=O)NS(=O)(=O)c2c(Cl)nc3sccn23)[C@@H](O)[C@H]1O`: “inactive”.
The same measure for `COc1ccc(C(=O)NCC2CCCCC2)cc1S(=O)(=O)N1CCCC1`: “inactive”; for `COc1nc(NC2CCCCC2)nc(N2CCCCCC2)n1`: 22.4 µM (active).
For the compound `O=C(O)C1=C/C(=C/C=[N+]2c3cc(O)c(O[C@H]4OC(CO)[C@@H](O)[C@@H](O)[C@@H]4O)cc3C[C@@H]2C(=O)[O-])C[C@H](C(=O)O)N1` (stereo not given in full), the Potency result is “inactive”.
For the compound `O=C(CSc1nc(=O)n(Cc2cccnc2)c2c1CCC2)Nc1ccc(F)cc1F`, the Potency result is “inactive”.
Under `CN(C)c1ccc(C(CNS(=O)(=O)c2cc(F)ccc2F)N2CCOCC2)cc1` (stereo not given) stands “inactive”; under `COc1cc(OC)cc(C(=O)NCCc2csc3nc(-c4ccccc4F)nn23)c1`, “inactive”; under `O=C(NCCCn1ccnc1)c1ccccc1F`, “inactive”.
Regarding `Nc1ncnc2c1ncn2[C@@H]1O[C@H](CNCc2cccn2-c2nccs2)[C@@H](O)[C@H]1O`, the Potency result was “inactive”.
For the compound `COc1ccc(C(=O)N/N=C2\CCS(=O)(=O)c3ccc(F)cc32)cc1OC`, the Potency was 18.4 µM (active).
Regarding `O=C(CSc1nnc(-c2ccccn2)n1-c1ccccc1)Nc1ccc2c(c1)OCO2`, the Potency entry is “inactive”.
Turning to `O=C(NCc1ccc(F)cc1)c1cc(C2CCCCN2C(=O)C2CCCCC2)on1` (stereo not given), the Potency was 18.4 µM (active).
For `Cc1ccc(S(=O)(=O)NCCC(=O)NCc2ccc(Cl)cc2)cc1C`, the Potency entry is “inactive”.
The same measure for `COc1ccc(-c2nc3c4ccccc4n(CC(=O)Nc4ccc(C(C)=O)cc4)c(=O)n3n2)cc1`: “inactive”; for `CC(C)(C)NC(=O)CSc1nc(-c2ccc(F)cc2)cc(C(F)(F)F)n1`: 20.6 µM (active); for `CCC(C)NC(=O)c1ccc(N2CCC3(CC2)OCCO3)c([N+](=O)[O-])c1` (stereo not given): “inactive”.
The same measure for `CN(C)c1ccc(/C=N/NC(=O)c2ccc(Cn3cc(Br)cn3)o2)cc1`: “inactive”; for `Cc1ccc(Cl)cc1NC(=O)CN1CCN(S(=O)(=O)N2CCOCC2)CC1`: “inactive”; for `CCC1(C2CCN(C(=O)c3cccc(F)c3F)CC2)NC(=O)N(CCc2scnc2C)C1=O` (stereo not given): “inactive”.
Turning to `CCCCN1C(=O)C(CC(=O)NCc2cccs2)CC(C(=O)N2CCOCC2)=C1C` (stereo not given), the Potency entry is “inactive”.
For the compound `O=C(Nc1cccc2ccccc12)NC1CC1`, the Potency entry is “inactive”.
For the compound `CN(C(=O)COC(=O)Cn1cnc2c1c(=O)n(C)c(=O)n2C)C1(C#N)CCCCC1`, the Potency result was “inactive”.
As to `O=C(c1ccc2c(c1)N(Cc1ccc(F)cc1)C(=O)c1ccccc1S2(=O)=O)N1CCN(c2ccccn2)CC1`, the Potency is 14.6 µM (active).
Under `COc1cc(F)ccc1-c1cc(C(=O)NCC2CCCCC2)[nH]n1` stands “inactive”; under `CCc1ccc(-n2c(=S)sc3c(=O)n(-c4ccccc4OC)c(=S)[nH]c32)cc1`, “inactive”; under `Cc1cc(Br)cn2c(Cc3ccccc3C(F)(F)F)c(-c3ccc(Cl)cc3)nc12`, “inactive”.
As to `O=C1CC(=O)Nc2cc(S(=O)(=O)N3CCN(c4cccc(C(F)(F)F)c4)CC3)ccc2N1`, the Potency entry was “inactive”.
Under `COc1ccc(/C=N/NS(=O)(=O)c2ccc(NC(C)=O)cc2)cc1` stands “inactive”.
Regarding `O=C(Nc1ccc(-c2cscn2)cc1)C1CCCN(Cc2ccc(CO)o2)C1` (stereo not given), the Potency result was “inactive”.
With `Cc1cc(/C=C2/NC(=O)NC2=O)c(C)n1-c1cccnc1`, the Potency result was “inactive”.
Under `Cc1cc(C(=O)CCC(=O)NNC(=O)c2ccccc2O)c(C)s1` stands “inactive”.
The same measure for `C=CCNC(=S)N/N=C/c1ccc(C)s1`: 4.61 µM (active); for `Cc1ccc2[nH]c(=O)c(CN(C)S(=O)(=O)c3cccc4nonc34)cc2c1`: “inactive”; for `CCOc1ccc(NC(=O)C2CCN(S(=O)(=O)c3cc(-c4noc(C)n4)ccc3C)CC2)cc1`: “inactive”.
`CCCCn1c(SCC(=O)NCCc2ccc(OC)c(OC)c2)nc2c1c(=O)n(C)c(=O)n2C`: the Potency entry is “inactive”.
Under `Cc1cc(N/N=C\c2ccc(Br)cc2)nc(-n2nc(C)cc2C)n1` stands 1.64 µM (active).
Under `CC12CCC(C(=O)N(c3cccc(Cl)c3)C1=O)C2(C)C` (stereo not given) stands “inactive”; under `COc1ccccc1N1CCN(S(=O)(=O)c2ccc3c(c2)NC(=O)CS3)CC1`, “inactive”; under `CC(C)c1nc(CNC(=O)CC2C(=O)NCCN2Cc2cccc(F)c2F)cs1` (stereo not given), “inactive”.
On to `COc1cc2ccccc2cc1C(=O)Nc1ccc(NC(=O)c2cccs2)cc1`, for which the Potency was 20.6 µM (active).
With `Cc1ccc(S(=O)(=O)NCCSc2ccccc2)cc1[N+](=O)[O-]`, the Potency result was “inactive”.
In the case of `COc1ccc(N2C(=O)C(O)C2c2ccc(C)cc2)cc1` (stereo not given), the Potency entry was “inactive”.
On to `COc1cc(=O)n2c(c1C(=O)NC(C)c1ccco1)CCN(C(=O)c1cn3ccc(C)cc3n1)CC2` (stereo not given), for which the Potency entry was “inactive”.
Under `CC1(C(=O)NS(=O)(=O)c2cccc(OC(F)F)c2)CCN1C(=O)C1CC1` (stereo not given) stands “inactive”.
The same measure for `Cc1ccc2nc(N3C(=O)C(O)=C(C(=O)c4ccco4)C3c3cccc(O)c3)sc2c1` (stereo not given): “inactive”; for `C[C@H](CO)N1C[C@H](C)[C@@H](CN(C)C(=O)c2cccc(F)c2)Oc2cc(-c3cncnc3)ccc2S1(=O)=O`: “inactive”.
`COC(=O)C(=Nc1ccccc1)/C(C(=O)C(=O)N(C)c1ccccc1)=C(\O)c1ccc(Cl)cc1`: the Potency entry was “inactive”.
Under `Cc1cccc(-c2cnc(C(O)c3ccc4ccccc4c3)[nH]2)c1` (stereo not given) stands 20.6 µM (active).
Under `O=C(CSc1nnc(-c2ccncc2)n1-c1ccc(Cl)cc1)Nc1ccc(C(=O)O)cc1` stands “inactive”; under `Cc1ccccc1OCC(=O)Nc1c(C(=O)Nc2ccccc2F)oc2ccccc12`, “inactive”.
Take `O=C(O)CCCCOn1ccnc1`: the Potency result was “inactive”.
Consider `Cc1noc(C)c1C(=O)N1CCC1(C)C(=O)NS(=O)(=O)c1ccc(C#N)cc1` (stereo not given), for which the Potency entry is “inactive”.
Consider `C/C(=N\NC(=O)NC1CCCCC1)c1ccc(OC(F)F)cc1OC(F)F`, for which the Potency was 23.1 µM (active).
The same measure for `Nc1ncnc2c1ncn2[C@@H]1O[C@H](C(=O)N2CCSC2)[C@@H](O)[C@H]1O`: “inactive”; for `COc1ccc(Cn2c(=O)[nH]c3cc(C(=O)N4CCN(C(=O)c5ccco5)CC4)ccc3c2=O)cc1`: 11.2 µM (active); for `CC(=O)c1ccc(S(=O)(=O)NCc2nnnn2-c2ccccc2)cc1`: “inactive”.
Turning to `CN(C)N1C(N)=C(C#N)C(c2ccc(Br)cc2)C2=C1CCCC2=O` (stereo not given), the Potency entry was “inactive”.
Under `CN(CCOc1ccccc1)C(=O)c1cc(COc2c(F)cccc2F)on1` stands “inactive”.
Under `CCOC(=O)c1cc2c(=O)n3ccccc3nc2n(CCCOC)c1=NC(=O)C(C)(C)Oc1ccc(Cl)cc1` stands “inactive”; under `COCCNC(=O)C1(C)CCCN(Cc2cccc(F)c2)C1` (stereo not given), “inactive”.
Take `COc1cc(C2C(C(=O)c3sc(C)nc3C)=C(O)C(=O)N2CCN(C)C)cc(OC)c1OC` (stereo not given): the Potency result is “inactive”.
The same measure for `COc1cc(/C=C2/C(=O)NN(c3ccc(F)cc3)C2=O)cc([N+](=O)[O-])c1O`: “inactive”; for `O=c1ccc2c(-c3ccccc3S(=O)(=O)O)c3ccc(O)c(O)c3oc-2c1O`: 16.4 µM (active).
Consider `CC/C(O)=C1\C(=O)CC(C)(C)CC1=NCCc1nc2ccccc2[nH]1`, for which the Potency was 23.1 µM (active).
The same measure for `CC(=O)c1cc(C#N)c(N2CCCCC2)nc1C`: “inactive”; for `Cc1ccc(NC(=O)c2cn3c4c(ccc(Cl)c4c2=O)OC(C)C3)cc1C` (stereo not given): “inactive”.
Under `CCc1ccc(CNC(=O)C2CCN(c3nnc(C)c4c(C)n(-c5ccc(C)cc5)nc34)CC2)cc1` stands 5.17 µM (active) and 16.4 µM (active); under `O=S(=O)(Nc1ccc(-c2ccc(N3CCOCC3)nn2)cc1)c1cc(Cl)ccc1Cl`, “inactive”; under `COc1ccccc1N(CC(=O)Nc1ccccc1C(=O)N1CCCC1)S(C)(=O)=O`, “inactive”.
On to `CC[C@@]12C(=O)N(c3ccccc3)C(=O)N1[C@H](c1ccc(Br)cc1)[C@@H]1C(=O)N(C(C)(C)C)C(=O)[C@@H]12`, for which the Potency is 16.4 µM (active).
As to `CN(C)/N=C/c1cn(-c2ccccc2)nc1-c1cccnc1`, the Potency result was “inactive”.
Take `O=S(=O)(Cc1nnnn1-c1ccccc1)c1ccccc1`: the Potency entry was “inactive”.
Under `Cc1ccc(S(=O)(=O)NCC(=O)OCC(=O)N2CCc3ccccc32)cc1` stands “inactive”; under `CCOc1cccc(-c2nnc(SCC(=O)NC3CC3)n2C)c1`, “inactive”; under `Cc1cccc(NS(=O)(=O)c2ccc([N+](=O)[O-])cc2)n1`, “inactive”.

For the origin of these results see PubChem BioAssay AID686979 (National Center for Advancing Translational Sciences (NCATS), 2013).
